Source: PubChem BioAssay AID1159580 (chemical genetic matrix, 2015)
Several values for one entry are separate records, joined by “and”; a condition that tells them apart may be missing. Equal entries are not always repeated. The campaign covered roughly 5,500 compounds. About 2,000 (36%) were called active. Inconclusive results (about 18%) are left out. Rule as the data show it: active = normalized growth mostly below about 0.91 (no sharp cut-off); inconclusive = no clear call, values can overlap the other calls; inactive = mostly above about 0.92. Some of the results follow.

Test: chemical genetic growth profiling, strain panel (AID 1159580);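 also: tested at 20 µM; growth read once vehicle control cultures reached saturation at 30 °C; 1 = growth at the plate median or of vehicle wells; lower values mean less growth of the strain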
Conditions: S. cerevisiae deletion strains, growth OD

Measured: normalized growth

Oc1c(Cl)cc(Cl)cc1Sc1cc(Cl)cc(Cl)c1O
inactive: locus YBR021W, strain FUR4, stronger effect = lower value 0.989 | locus YBR229C, strain ROT2, stronger effect = lower value 0.998 | locus YCL029C, strain bik1, stronger effect = lower value 0.964 | locus YDL035C, strain GPR1, stronger effect = lower value 1.05 | locus YDL074C, strain BRE1, stronger effect = lower value 0.979 | locus YDL101C, strain DUN1, stronger effect = lower value 0.978 | locus YDL185W, strain tfp1, stronger effect = lower value 0.966 | locus YDL192W, strain arf1, stronger effect = lower value 0.992 | locus YDR101C, strain arx1, stronger effect = lower value 0.978 | locus YDR150W, strain NUM1, stronger effect = lower value 0.982 | locus YDR162C, strain NBP2, stronger effect = lower value 1.01 | locus YDR318W, strain mcm21, stronger effect = lower value 0.98 | locus YDR388W, stronger effect = lower value 0.983 | locus YDR502C, strain sam2, stronger effect = lower value 0.985 | locus YEL061C, strain CIN8, stronger effect = lower value 0.988 | locus YER110C, stronger effect = lower value 0.964 | locus YER155C, strain BEM2, stronger effect = lower value 0.985 | locus YER167W, strain BCK2, stronger effect = lower value 0.996 | locus YGL078C, strain dbp3, stronger effect = lower value 0.984 | locus YGL086W, strain mad1, stronger effect = lower value 0.995 | locus YGL248W, strain PDE1, stronger effect = lower value 0.981 | locus YGR078C, strain PAC10, stronger effect = lower value 0.981 | locus YGR135W, strain pre9, stronger effect = lower value 0.98 | locus YGR229C, strain SMI1, stronger effect = lower value 1.02 | locus YGR252W, strain gcn5, stronger effect = lower value 1.03 | locus YHR079C, strain IRE1 (second series), stronger effect = lower value 0.966 | locus YHR094C, strain hxt1, stronger effect = lower value 0.976 | locus YHR129C, strain ARP1, stronger effect = lower value 0.994 | locus YHR200W, strain rpn10, stronger effect = lower value 0.97 | locus YIL066C, strain RNR3, stronger effect = lower value 1.01 | locus YIL073C, strain SPO22, stronger effect = lower value 0.942 | locus YIL125W, strain kgd1, stronger effect = lower value 0.996 | locus YIR030C, strain dcg1, stronger effect = lower value 1.01 | locus YJL134W, strain LCB3, stronger effect = lower value 0.989 | locus YJL168C, strain set2, stronger effect = lower value 0.984 | locus YJL187C, strain SWE1 (second series), stronger effect = lower value 0.969 | locus YJR043C, strain POL32, stronger effect = lower value 1.05 | locus YJR075W, strain HOC1, stronger effect = lower value 0.962 | locus YKL009W, strain mrt4, stronger effect = lower value 0.956 | locus YKL068W, stronger effect = lower value 0.978 | locus YKL085W, strain MDH1 (second series), stronger effect = lower value 0.973 | locus YKL085W, strain MDH1, stronger effect = lower value 0.973 | locus YKR001C, strain vps1, stronger effect = lower value 1.01 | locus YLR039C, strain RIC1, stronger effect = lower value 0.945 | locus YLR058C, strain SHM2, stronger effect = lower value 0.984 | locus YLR102C, strain apc9, stronger effect = lower value 0.962 | locus YLR262C, strain YPT6, stronger effect = lower value 1 | locus YLR268W, strain sec22, stronger effect = lower value 0.976 | locus YLR330W, strain CHS5, stronger effect = lower value 0.995 | locus YLR342W, strain FKS1 (second series), stronger effect = lower value 1.05 | locus YLR371W, strain rom2, stronger effect = lower value 0.994 | locus YLR418C, strain cdc73, stronger effect = lower value 0.979 | locus YML016C, strain PPZ1, stronger effect = lower value 0.991 | locus YML032C, strain rad52, stronger effect = lower value 0.986 | locus YML124C, strain tub3, stronger effect = lower value 0.989 | locus YMR078C, strain ctf18, stronger effect = lower value 0.989 | locus YMR223W, strain ubp8, stronger effect = lower value 0.991 | locus YMR307W, strain GAS1, stronger effect = lower value 1.17 | locus YNL067W, strain RPL9B, stronger effect = lower value 0.941 | locus YNL233W, strain BNI4, stronger effect = lower value 0.966 | locus YNL250W, strain rad50, stronger effect = lower value 0.98 | locus YNL271C, strain bni1, stronger effect = lower value 0.996 | locus YNL298W, strain CLA4, stronger effect = lower value 0.967 | locus YNL307C, strain MCK1, stronger effect = lower value 0.975 | locus YNR052C, strain pop2, stronger effect = lower value 0.982 | locus YOL006C, strain TOP1, stronger effect = lower value 0.921 | locus YOL012C, strain htz1 0.709 | locus YOL147C, strain pex11, stronger effect = lower value 0.975 | locus YOR061W, strain CKA2, stronger effect = lower value 0.994 | locus YOR069W, strain VPS5, stronger effect = lower value 0.989 | locus YOR136W, strain idh2, stronger effect = lower value 0.978 | locus YOR144C, strain elg1, stronger effect = lower value 0.993 | locus YOR184W, strain ser1, stronger effect = lower value 0.979 | locus YOR316C, strain cot1, stronger effect = lower value 0.97 | locus YPL055C, strain LGE1, stronger effect = lower value 0.973 | locus YPL241C, strain CIN2, stronger effect = lower value 0.984 | locus YPR119W, strain clb2, stronger effect = lower value 0.985 | locus YPR141C, strain kar3, stronger effect = lower value 0.979 | locus YPR163C, strain tif3, stronger effect = lower value 0.983 | locus YPR167C, strain met16, stronger effect = lower value 0.986 | strain wtn01, stronger effect = lower value 0.995
0.951 (inactive) and 0.106 (active): locus YJL095W, strain BCK1, stronger effect = lower value
active: locus YAL021C, strain ccr4, stronger effect = lower value 0.067 | locus YAL026C, strain drs2, stronger effect = lower value 0.0634 | locus YAL030W, strain snc1, stronger effect = lower value 0.0557 | locus YBL061C, strain skt5, stronger effect = lower value 0.0575 | locus YBR009C, strain hhf1, stronger effect = lower value 0.061 | locus YBR023C, strain chs3, stronger effect = lower value 0.0607 | locus YBR171W, strain sec66, stronger effect = lower value 0.077 | locus YBR231C, strain swc5, stronger effect = lower value 0.0615 | locus YBR279W, strain paf1, stronger effect = lower value 0.0577 | locus YCL011C, strain gbp2, stronger effect = lower value 0.0589 | locus YCL016C, strain dcc1, stronger effect = lower value 0.064 | locus YCL069W, strain vba3, stronger effect = lower value 0.0603 | locus YCR088W, strain abp1, stronger effect = lower value 0.0604 | locus YDL005C, strain med2, stronger effect = lower value 0.0721 | locus YDL040C, strain nat1, stronger effect = lower value 0.0555 | locus YDR001C, strain nth1, stronger effect = lower value 0.0578 | locus YDR069C, strain doa4, stronger effect = lower value 0.0618 | locus YDR137W, strain rgp1, stronger effect = lower value 0.09 | locus YDR159W, strain sac3, stronger effect = lower value 0.0888 | locus YDR195W, strain ref2 0.123 | locus YDR297W, strain sur2, stronger effect = lower value 0.0581 | locus YDR334W, strain swr1, stronger effect = lower value 0.0632 | locus YDR335W, strain msn5, stronger effect = lower value 0.0596 | locus YDR392W, strain spt3, stronger effect = lower value 0.081 | locus YEL003W, strain gim4, stronger effect = lower value 0.0535 | locus YEL037C, strain rad23, stronger effect = lower value 0.0573 | locus YEL061C, strain CIN8 (second series), stronger effect = lower value 0.0607 | locus YER015W, strain faa2, stronger effect = lower value 0.0587 | locus YER016W, strain bim1, stronger effect = lower value 0.0576 | locus YER111C, strain swi4, stronger effect = lower value 0.0718 | locus YER155C, strain BEM2 (second series), stronger effect = lower value 0.0937 | locus YFR010W, strain ubp6, stronger effect = lower value 0.0679 | locus YGL167C, strain pmr1, stronger effect = lower value 0.0712 | locus YGL173C, strain kem1, stronger effect = lower value 0.0685 | locus YGL227W, strain vid30, stronger effect = lower value 0.0624 | locus YGL240W, strain doc1, stronger effect = lower value 0.0755 | locus YGL253W, strain hxk2, stronger effect = lower value 0.0537 | locus YHR013C, strain ard1, stronger effect = lower value 0.105 | locus YHR027C, strain rpn1, stronger effect = lower value 0.0591 | locus YHR079C, strain IRE1, stronger effect = lower value 0.129 | locus YHR142W, strain chs7, stronger effect = lower value 0.0784 | locus YJL092W, strain hpr5, stronger effect = lower value 0.0598 | locus YJL095W, strain BCK1 (second series), stronger effect = lower value 0.0564 | locus YJL115W, strain asf1, stronger effect = lower value 0.0719 | locus YJL129C, strain trk1, stronger effect = lower value 0.0818 | locus YJL154C, strain vps35, stronger effect = lower value 0.0607 | locus YJL164C, strain tpk1, stronger effect = lower value 0.0913 | locus YJL166W, strain qcr8, stronger effect = lower value 0.0591 | locus YJR066W, strain TOR1, stronger effect = lower value 0.00096 | locus YKL160W, strain elf1, stronger effect = lower value 0.0607 | locus YKR026C, strain gcn3, stronger effect = lower value 0.0616 | locus YKR091W, strain srl3, stronger effect = lower value 0.0572 | locus YLL001W, strain dnm1, stronger effect = lower value 0.0641 | locus YLL026W, stronger effect = lower value 0.0559 | locus YLL041C, strain sdh2, stronger effect = lower value 0.0561 | locus YLR027C, strain aat2, stronger effect = lower value 0.0575 | locus YLR113W, strain HOG1, stronger effect = lower value 0.152 | locus YLR221C, strain rsa3, stronger effect = lower value 0.0589 | locus YLR258W, strain gsy2, stronger effect = lower value 0.0608 | locus YLR262C, strain YPT6 (second series), stronger effect = lower value 0.0722 | locus YLR320W, strain mms22, stronger effect = lower value 0.0755 | locus YLR342W, strain FKS1, stronger effect = lower value 0.0628 | locus YLR357W, strain rsc2, stronger effect = lower value 0.119 | locus YLR370C, strain arc18, stronger effect = lower value 0.0603 | locus YLR384C, strain iki3, stronger effect = lower value 0.0584 | locus YML120C, strain ndi1, stronger effect = lower value 0.0563 | locus YMR058W, strain fet3, stronger effect = lower value 0.0603 | locus YMR125W, strain sto1, stronger effect = lower value 0.0858 | locus YMR129W, stronger effect = lower value 0.0578 | locus YMR205C, strain PFK2, stronger effect = lower value 0.0864 | locus YMR231W, strain pep5, stronger effect = lower value 0.0649 | locus YNL071W, strain lat1, stronger effect = lower value 0.0603 | locus YNL183C, strain NPR1, stronger effect = lower value -0.00055 | locus YNL209W, strain ssb2, stronger effect = lower value 0.0572 | locus YNL248C, strain rpa49, stronger effect = lower value 0.0762 | locus YNL322C, strain KRE1 (second series), stronger effect = lower value 0.0643 | locus YNR049C, strain mso1, stronger effect = lower value 0.0565 | locus YOR001W, strain rrp6, stronger effect = lower value 0.0689 | locus YOR070C, strain gyp1, stronger effect = lower value 0.0566 | locus YOR080W, strain dia2, stronger effect = lower value 0.0627 | locus YOR083W, strain WHI5, stronger effect = lower value 0.0603 | locus YOR106W, strain vam3, stronger effect = lower value 0.0687 | locus YOR231W, strain MKK1, stronger effect = lower value 0.118 | locus YOR265W, strain rbl2, stronger effect = lower value 0.0558 | locus YOR270C, strain vph1, stronger effect = lower value 0.113 | locus YOR290C, strain snf2, stronger effect = lower value 0.0666 | locus YPL051W, strain arl3, stronger effect = lower value 0.0608 | locus YPL078C, strain atp4, stronger effect = lower value 0.0682 | locus YPL106C, strain sse1, stronger effect = lower value 0.111 | locus YPL240C, strain hsp82, stronger effect = lower value 0.0577 | locus YPL256C, strain CLN2, stronger effect = lower value 0.147
0.99 (inactive) and 0.152 (active): locus YHR030C, strain SLT2, stronger effect = lower value
